# Measured values published in PubChem BioAssay AID651821 (The Scripps Research Institute Molecular Screening Center, 2012).
# The campaign covered roughly 370,000 compounds. About 4,700 (1.3%) were called active. This is one part of a sample in which actives are shown more often than they occur. A number with no mark means an inactive call.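 How the source made its calls: active means inhibition above the plate cutoff, the mean of all test compounds on that plate plus 3 SD (cut at about 35% in these data); inactive means the rest.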
# Assay: small molecules binding CAG repeat RNA – biochemical, fluorescence, primary screen (AID 651821);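 further: 0% = DMSO alone and 100% = 100 µM mitoxantrone as full dye displacement; higher means more dye released from RNA so lower well fluorescence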
# Conditions: r(CAG) RNA repeat, TO-PRO-1 dye displacement fluorescence; at 3 µM; stronger effect = higher value
row,SMILES,inhibition
1,COc1ccc(NC(=O)C(c2ccncc2)n2c(=O)c(-c3cc4ccccc4[nH]3)nc3ccccc32)cc1 (configuration not stated),19.9%
2,COCCN(Cc1ccccc1)C(=O)Cc1ccc(S(=O)(=O)N2CCOCC2)s1,0.74%
3,O=C(O)c1ccc(NC(=O)c2cn(-c3ccccc3)nc2-c2ccc(Cl)cc2)cc1,80.9% (active)
4,CN1C[C@]2(C=C3CCCCC3n3c(=O)n(-c4ccccc4)c(=O)n32)N=C1NC(=O)c1ccccc1 (some centres not stated),8.01%
5,Cc1cc(O)c(NC(=O)c2ccc(C)c([N+](=O)[O-])c2)cc1C,4.43%
6,COc1ccc(/C=C(/NC(=O)c2ccco2)C(=O)Nc2ccc(C(C)=O)cc2)cc1,1.57%
7,O=C(C1CCN(S(=O)(=O)c2ccc(Br)s2)CC1)N1CCN(C2CCCCC2)CC1,-5.64%
8,COc1ccc(F)cc1S(=O)(=O)NCC(c1ccc2c(c1)OCO2)N1CCN(C)CC1 (configuration not stated),-3.68%
9,Cc1ccc(-c2nc3c(C)cc(Br)cn3c2Cc2ccccc2)cc1,10.3%
10,O=C(Nc1ccc(F)cc1)N1CCCC(c2nc3c(nnn3Cc3ccccc3Cl)c(=O)[nH]2)C1 (configuration not stated),0.69%
11,Clc1ccc(C(Cn2ccnc2)OCc2ccsc2Cl)c(Cl)c1 (configuration not stated),2.12%
12,O=C(OCC(=O)N1CCCCC1)c1ccc(OC(F)(F)F)cc1,-1.21%
13,O=C(NC1CCCC1)C1CSCCS(=O)(=O)N1Cc1ccccc1 (configuration not stated),4%
14,CC(=O)N1c2ccc(S(=O)(=O)N3CCC(C(=O)NCc4ccc(F)cc4)CC3)cc2CC1C (configuration not stated),1.14%
15,CCCn1c(C)cc(-c2csc(NC(=O)CCc3nc4ccccc4c(=O)[nH]3)n2)c1C,24.8%
16,CC(C)(C)OC(=O)NCCc1ccccc1/C=C/S(=O)(=O)NCc1ccc(F)cc1,3.67%
17,COc1ccccc1C(=O)CSc1nnc(-c2ccccn2)n1-c1ccccc1,5.14%
18,COc1ccc(CNC(=O)CN(Cc2ccccc2Cl)C(=O)c2csnn2)cc1,3.39%
19,CCCCCCCCN1C(=O)[C@@H](CC(=O)NCc2ccc(C)o2)C[C@@]2(C(=O)OC)C1=C[C@H](C(C)(C)C)O[C@@H]2C,1.42%
20,O=C(N/N=C/c1ccsc1)c1cc(O)cc(O)c1,9.53%
21,CCc1nnc(NC(=O)[C@@H](NC(=O)c2cccc(C)c2)C(C)C)s1,2.27%

row,SMILES,inhibition
1,COC(=O)[C@]12C[C@H](CC(=O)NCCCCc3ccccc3)C(=O)N(Cc3ccc4c(c3)OCO4)C1=C[C@H](C(C)(C)C)O[C@@H]2C,9.49%
2,C=CCNc1nc(N)c(C(=C(C#N)C#N)c2ccccc2)s1,35.8% (active)
3,CC(C)(C)CC(=O)Nc1nc(C(N)Cc2ccc(C(F)(F)F)cc2)cs1 (configuration not stated),1.66%
4,COc1ccc(Br)c2c1C(=O)CC2,-1.62%
5,O=C(CCC1CCCN(Cc2ccc(O)c(Cl)c2)C1)NCc1ccccc1F (configuration not stated),-2.68%
6,O=S1(=O)c2c(cccc2N2CCCC2)O[C@H](COCc2ccccc2)CN1C1CC1,1.71%
7,O=C(Nc1cccc(F)c1)N1C2CCC1CC(O)(c1cccnc1)C2 (configuration not stated),-2.98%
8,C/C=C/c1ccc(OCC(=O)NNC(=O)CN(C)S(=O)(=O)c2ccc(C)cc2)c(OC)c1,1.87%
9,CC(=O)C1=C(C)N(Cc2ccccc2)C(=S)NC1c1cccc(Br)c1 (configuration not stated),3.69%
10,COc1cc(C(=O)Nn2c(O)c(C3=c4ccccc4=NC3=O)sc2=S)ccc1O,50.1% (active)
11,CC(C)NC(=O)c1ccc(Sc2ccccc2)c([N+](=O)[O-])c1,-3.38%
12,CC[C@@H]1Cc2cc(O)ccc2C2=C1c1ccc(O)cc1C[C@H]2CC,6.76%
13,C[C@H](NC(=O)[C@@H]1Cc2ccccc2CN1C(=O)OC(C)(C)C)C(=O)NC1CCCC1,-7.18%
14,Cn1c(SCC(=O)Nc2nccs2)nnc1-c1cccnc1,3.4%
15,NC(c1csc(NC(=O)Nc2cccc(C(F)(F)F)c2)n1)C1CCCCC1 (configuration not stated),35.2% (active)
16,Cc1cc(C)cc(Oc2c(C(F)(F)F)oc3cc(OCC(=O)O)ccc3c2=O)c1,44.4% (active)
17,CC(=O)N1CCc2cc(S(=O)(=O)NCCC(=O)N3CCCC3)ccc21,0.89%
18,Cc1c[nH]c2cccc(-c3ccc(Cl)cc3)c12,1.17%
19,Cc1ccc(S(=O)(=O)Nc2nc3ccccc3s2)cc1[N+](=O)[O-],45% (active)
20,CCCCCCCCN1C(=O)[C@@H](CC(=O)N2CCN(C(=O)OCC)CC2)C[C@@]2(C(=O)OC)C1=C[C@H](C1CCCC1)O[C@@H]2C,5.15%
21,CCCCOCCCNC(=O)C[C@H]1C[C@@]2(C(=O)OC)C(=C[C@H](C(C)(C)C)O[C@@H]2C)N(CCc2ccc(OC)c(OC)c2)C1=O,2.98%

row,SMILES,inhibition
1,Cc1ccc(CSc2nnc(SCC(=O)NN=Cc3cc(Br)ccc3F)s2)cc1,5.78%
2,NC(=O)c1c(Nc2nc3c(F)cccc3s2)sc2c1CCCC2,52.5% (active)
3,COC(=O)c1sccc1NC(=O)CSc1ccccc1NS(=O)(=O)c1cc(Cl)ccc1Cl,59.2% (active)
4,CC(=O)Nc1ccc(CN2CCC(Oc3ccc(C(=O)N4CCCC4)cc3)CC2)cc1,-7.88%
5,Cc1ccc(NC(=O)CCNC(=O)c2ccc([N+](=O)[O-])cc2)cc1S(=O)(=O)N1CCOCC1,1.24%
6,CCCCN1CCN(C(=O)c2ccc3c(c2)NC(=O)C(C)(C)O3)CC1,-0.58%
7,CSc1nsc(SCC(=O)Nc2cc(C(=O)O)ccc2C)n1,7.69%
8,Cc1ccsc1-c1cc(C(=O)O)c2c(ccc3ccccc32)n1,9.82%
9,Cc1noc(C)c1C(=O)N1CCC1(C)C(=O)NS(=O)(=O)c1ccc(C#N)cc1 (configuration not stated),0.97%
10,CCc1c(C)sc(NC(=O)c2cccs2)c1C(N)=O,5.17%
11,CC(C)c1nc(SCC(=O)Nc2cccc(C(=O)O)c2)c2c3c(sc2n1)CCCC3,69.3% (active)
12,CC(=O)Nc1ccc(S(=O)(=O)Nc2nc(-c3ccc(C(C)(C)C)cc3)cs2)cc1,66.5% (active)
13,O=C(/C=C/c1ccc([N+](=O)[O-])o1)NNC(=O)c1ccc(F)cc1,7.58%
14,COC(=O)[C@]12C[C@H](CC(=O)NCCc3ccccc3OC)C(=O)N(Cc3ccccc3)C1=C[C@H](C(C)C)O[C@@H]2C1CC1,0.77%
15,Cc1ccc2nc(N3C(=O)C(O)=C(C(=O)c4ccco4)C3c3cccc(O)c3)sc2c1 (configuration not stated),72.6% (active)
16,COc1ccnc(NC(=S)N2CCN(c3ncc(C(F)(F)F)cc3Cl)CC2)c1,2.94%
17,Cc1cc(C(=O)NNC(=O)c2cccc(S(=O)(=O)N3CCOCC3)c2)c2ccccc2n1,0.6%
18,CCOc1ccc(-n2c(SCC(=O)Nc3cc(C)c(NC(=O)c4ccccc4)cc3OC)nnc2-c2cccc(Cl)c2)cc1,12.6%
19,Cc1nc(NC(=O)C(C)(C)C)sc1[N+](=O)[O-],2.08%
20,COC(=O)[C@]12C[C@H](CC(=O)NCc3ccccc3)C(=O)N(CCc3ccc(OC)c(OC)c3)C1=C[C@H](C(C)(C)C)O[C@@H]2C,-2.21%
21,Cc1[nH]c2ccccc2c1CC(=O)Nc1ccc(Nc2cccnc2)c(-c2cccc(Cl)c2)c1,14.1%

row,SMILES,inhibition
1,C[C@H]1CN([C@@H](C)CO)C(=O)CCCn2nncc2CO[C@@H]1CN(C)C(=O)Nc1ccc(N2CCN(C)CC2)cc1,4.52%
2,COC(=O)c1ccc(C(NC(=O)OCc2ccccc2)/C(F)=C/[C@@H](C)C(=O)O)cc1 (some centres not stated),7.38%
3,O=C(COc1ccccc1)Nc1ccc(C(=O)N2CCCC2)cc1,-1.86%
4,CCC(CC)C(=O)Nc1ccc(S(=O)(=O)Nc2nccs2)cc1,3.15%
5,O=C(CSc1nnc(-c2ccccn2)n1-c1ccc(Cl)cc1)Nc1ccccc1-c1ccccc1,8.25%
6,Cc1ccc(S(=O)(=O)N2CC3C(=O)C[C@@H](c4ccccc4Cl)N(S(=O)(=O)c4ccc(C)cc4)C3CC2c2ccccc2)cc1 (some centres not stated),8.71%
7,Cc1cccc(CS(=O)(=O)c2ncc(Cl)c(C(=O)Nc3ccc(F)cc3)n2)c1,2.26%
8,CCCCOCC1CN(CCCC)S(=O)(=O)c2c(Oc3ccc(F)cc3)cccc2O1 (configuration not stated),2.41%
9,Cc1ccc(C(C)C)c(OCCSc2nc3ccccc3n2CC(=O)O)c1,40.7% (active)
10,COC(=O)[C@]12C[C@H](CC(=O)N3CCOCC3)C(=O)N(Cc3ccc(Cl)cc3Cl)C1=C[C@H](C(C)C)O[C@@H]2C1CC1,4.69%
11,Fc1cccc(Cc2c(-c3cccc(Cl)c3)nc3ccc(Br)cn23)c1,48.3% (active)
12,CCCOc1ccc(Cn2c(O)cc(=O)[nH]c2=O)cc1,37.6% (active)
13,Nc1ncnc2c1ncn2[C@@H]1O[C@H](C(=O)N[C@@H](CCc2ccccc2)C(=O)NCC(=O)N2CCOCC2)[C@@H](O)[C@H]1O,4.42%
14,COC(=O)c1cccc(N(C(=O)c2ccco2)C(C(=O)NC2CCCC2)c2ccco2)c1 (configuration not stated),-6.24%
15,O=C(C=CC(=O)Nc1ccc(F)cc1F)Nc1ccc(F)cc1F,0.56%
16,CCOc1cc(C(=O)Nc2ccc(S(=O)(=O)Nc3cnc4ccccc4n3)cc2)cc(OCC)c1OCC,66.1% (active)
17,CCOc1ccccc1-n1c(SCC(=O)N2CCCC2)nnc1-c1ccoc1C,-6.11%
18,Cc1ccc(-c2csc(C(C#N)=C(O)CN3CCN(C(=O)c4ccco4)CC3)n2)cc1,42.8% (active)
19,O=C(N[C@@H](Cc1c[nH]c2ccccc12)C(=O)O)OCC1c2ccccc2-c2ccccc21,59.4% (active)
